Source: PubChem BioAssay AID624331 (National Center for Advancing Translational Sciences (NCATS), 2012)
Inconclusive results are not listed. Where a call stands in place of a potency, no number is given. Active and inactive are the calls of the source. Calls come from the whole dose curve; as a rule, active = well fitted activation curve with a large enough effect; inconclusive = small, poorly fitted or top-dose-only effect; inactive = no such curve, though single readings can be large or run the other way.

Experiment: qHTS assay for re-activators of p53 using a Luc reporter: Hit Validation with no p53 Expressed
Summary of the method: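 Without p53 expression, cells (1000/well, Opti-MEM + 10% FBS) were exposed 24 h at 37 deg C to compounds in a 1:5 series from 10 mM stock (top 46.1 µM in well). Luminescent signal read 10 min after Amplite addition; actives flag unspecific activation.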
Potency is the fitted concentration of half-maximal effect.

Structure (SMILES): Cc1cc(/C=C2/C(=O)NN(c3ccccc3)C2=O)c(C)n1-c1cccc(O)c1
- Potency: inactive

Structure (SMILES): CCN(CC)CCn1c(SCC(=O)Nc2ccc3c(c2)CCC3)nc2ccccc2c1=O
- Potency: 8.2 µM (active)

Structure (SMILES): COc1ccc2c(c1)CCC/C2=N\NC(=O)c1ccoc1C
- Potency: inactive

Structure (SMILES): c1cnc2c(OCc3nc4ccccc4[nH]3)cccc2c1
- Potency: inactive

Structure (SMILES): O=C(CC(=O)c1ccccc1O)c1cccc(F)c1
- Potency: inactive

Structure (SMILES): CCOC(=O)c1ccc2ncc(C(=O)OCC)c(NCc3ccco3)c2c1
- Potency: inactive

Structure (SMILES): Cc1ccc(C(=O)NC2CC2)cc1S(=O)(=O)N1CCOCC1
- Potency: inactive

Structure (SMILES): CC(C)(C)OC(=O)N1CCC(C(=O)Nc2ccc3c(c2)CCC3)CC1
- Potency: inactive

Structure (SMILES): Cc1ccc2oc(C(=O)Nc3cc(C)on3)c(C)c2c1
- Potency: 9.2 µM (active)

Structure (SMILES): O=C(NNC(=O)c1cc(-c2ccccc2)nn1-c1ccccc1)c1ccccc1
- Potency: inactive

Structure (SMILES): O=C(CSc1nnc(-c2ccc(F)cc2)c2ccccc12)Nc1ccccc1
- Potency: inactive

Structure (SMILES): O=C(CSc1ccccc1)Nc1ccc(-c2nc3ccccc3[nH]2)cc1
- Potency: inactive

Structure (SMILES): CCN(CC)C(=O)CSc1ncnc2c(-c3cccs3)nsc12
- Potency: inactive

Structure (SMILES): CC(C)OC(=O)CCCCCN1C(=O)CSC1=S
- Potency: inactive

Structure (SMILES): Clc1ccc(OCc2nc(-c3ccccn3)n[nH]2)cc1
- Potency: inactive

Structure (SMILES): C=CCn1c(SCC(=O)Nc2ccc(-c3nc4ccc(C)cc4s3)cc2)nnc1-c1ccccc1
- Potency: inactive

Structure (SMILES): COc1ccc(CCC(=O)Nc2ccc(-c3noc(-c4ccc(OC)c(OC)c4)n3)cc2)cc1
- Potency: inactive

Structure (SMILES): O=C(NNC(=O)c1ccc(Cl)cc1Cl)c1ccncc1
- Potency: inactive

Structure (SMILES): CCOC(=O)NC1(Nc2ccc(C)cc2)Oc2ccccc2O1
- Potency: inactive

Structure (SMILES): Cc1ccc(C(=O)Nc2ncc3c(n2)CC(c2ccco2)CC3=O)cc1 (stereo not drawn)
- Potency: inactive

Structure (SMILES): CC(C)(C)NC(=O)C(c1ccc(Cl)cc1)N(CCO)C(=O)c1snc(C(N)=O)c1N (stereo not drawn)
- Potency: inactive

Structure (SMILES): CCOC(=O)c1[nH]c(C)c(C(=O)NCCC2=CCCCC2)c1C
- Potency: inactive

Structure (SMILES): COc1cc(N=c2c([N+](=O)[O-])nn(-c3ccc4c(c3)OCCO4)n2O)cc(OC)c1
- Potency: inactive

Structure (SMILES): COc1ccc(C2/C(=C(/O)c3ccc(C)cc3)C(=O)C(=O)N2CCCN2CCOCC2)cc1 (stereo not drawn)
- Potency: inactive

Structure (SMILES): Cc1ccc(/C=N/NC(=O)c2cccs2)s1
- Potency: inactive

Structure (SMILES): Cc1ccc(OCC(=O)Nc2ccc(Cl)cc2)c([N+](=O)[O-])n1
- Potency: inactive

Structure (SMILES): COc1ccccc1C(=O)CC(=O)c1ccccc1
- Potency: inactive

Structure (SMILES): CC1CCN(C(=O)c2cc(-c3ccccc3O)on2)CC1
- Potency: inactive

Structure (SMILES): O=C(c1cccc(Br)c1)c1coc2ccc(O)cc12
- Potency: inactive

Structure (SMILES): Nc1c(C(=O)CSc2nc3ccccc3o2)c(=O)[nH]c(=O)n1C1CC1
- Potency: inactive

Structure (SMILES): Cc1cccc2nc(CSC(=N)N)c(Br)n12
- Potency: inactive

Structure (SMILES): O=C(Nc1nc(-c2cccs2)cs1)c1ccc([N+](=O)[O-])o1
- Potency: inactive

Structure (SMILES): OCc1cc(Br)ccc1OCc1nc2ccccc2s1
- Potency: inactive

Structure (SMILES): C/C(CC(C)C)=N\NC(=O)Nc1ccccc1
- Potency: inactive

Structure (SMILES): C(=C\c1nc(-c2ccccc2)no1)/c1ccccc1
- Potency: inactive

Structure (SMILES): COc1ccc(N(C(=O)Nc2ccc(Cl)cc2)C2=NCCC2)cc1
- Potency: inactive

Structure (SMILES): CCOP(=O)(OCC)C(NC(=O)Nc1ccccc1)C(N)=O (stereo not drawn)
- Potency: inactive

Structure (SMILES): CC12CCC(C(=O)N(CSC(=S)N/N=C\c3ccccc3O)C1=O)C2(C)C (stereo not drawn)
- Potency: inactive

Structure (SMILES): Nc1nonc1-n1nnc(C(=O)N/N=C/c2cc(Br)ccc2O)c1CSC1=NCCS1
- Potency: inactive

Structure (SMILES): CCCCc1ccc(NC(=S)Nc2ccc(Nc3ccc(OC)cc3)cc2)cc1
- Potency: inactive

Structure (SMILES): Cc1ccc(NC(=O)/C=C/c2ccc([N+](=O)[O-])s2)c(C)c1
- Potency: inactive

Structure (SMILES): CCN(CC)C(=O)CNC(=S)N(CCCN1CCOCC1)Cc1cccs1
- Potency: inactive

Structure (SMILES): Cc1nonc1NCn1nnc2ccccc21
- Potency: inactive

Structure (SMILES): N/C(=N\OC(=O)c1ccccc1Cl)c1ccc(Cl)cc1
- Potency: inactive

Structure (SMILES): Nc1c(C(=O)c2ccc(Br)cc2)oc2ccccc12
- Potency: inactive

Structure (SMILES): CCOc1ccc(NS(=O)(=O)c2ccc(C(=O)NC3CCN(Cc4ccccc4)CC3)cc2)cc1
- Potency: inactive

Structure (SMILES): COc1ccc(NC(=O)/C(=C\c2ccc3c(c2)OCO3)NC(C)=O)cc1
- Potency: inactive

Structure (SMILES): COc1ccc(-c2nnc(-c3ccc(Br)o3)o2)cc1OC
- Potency: inactive

Structure (SMILES): Cc1ccc2nc(C(F)(F)F)c(C#N)c(N)c2c1
- Potency: inactive

Structure (SMILES): Cc1ccc2cc(CCNC(=O)c3ccco3)c(=O)[nH]c2c1C
- Potency: inactive

Structure (SMILES): O=C(CN1C(=O)COc2ccccc21)Nc1ccc(F)cc1
- Potency: inactive

Structure (SMILES): NC(=O)c1cc(Cl)ccc1OCC(=O)Nc1ccc2c(c1)OCO2
- Potency: inactive

Structure (SMILES): O=C(COC(=O)c1cc2ccccc2oc1=O)Nc1cccc(S(=O)(=O)N2CCCCCC2)c1
- Potency: inactive

Structure (SMILES): Cc1ccc(Nc2nc(N)nc(CSc3nccn3C)n2)cc1
- Potency: inactive

Structure (SMILES): COc1ccccc1NC(CC(=O)c1ccccc1)C(=O)OCC(=O)c1ccc(C)c(C)c1 (stereo not drawn)
- Potency: inactive

Structure (SMILES): CN(c1ccc(C(=O)COC(=O)C2CC2)cc1)S(C)(=O)=O
- Potency: inactive

Structure (SMILES): C/C(=N\NC(=O)c1cc(C)nc2ccccc12)c1ccccn1
- Potency: inactive

Structure (SMILES): O=C(Nc1ccccc1Cl)c1ccc2c(=O)n3c(nc2c1)CCC3
- Potency: inactive

Structure (SMILES): O=C(CN1C(=O)NC2(CCCc3ccccc32)C1=O)c1ccc(F)cc1 (stereo not drawn)
- Potency: inactive

Structure (SMILES): Cc1csc(NC(=O)CSc2nnc(-c3cccs3)n2C)n1
- Potency: inactive

Structure (SMILES): Cc1ccc(NC(=S)NCC2CCCO2)c(OC(F)F)c1 (stereo not drawn)
- Potency: inactive

Structure (SMILES): CC(C)[C@H](NC(=O)c1ccc(Cl)cc1Cl)C(=O)NNc1cccc(C(=O)O)c1
- Potency: inactive

Structure (SMILES): Cn1c(=NC(=O)c2ccco2)sc2cccc(F)c21
- Potency: inactive

Structure (SMILES): CC(=O)/C=C(\C)Nc1ccc(-c2cnc(-c3ccccc3)o2)cc1
- Potency: inactive

Structure (SMILES): c1ccc(-c2cn3nc(-c4ccccc4)cnc3n2)cc1
- Potency: inactive

Structure (SMILES): Cc1ccc(-c2nnc(SCc3ccccc3F)o2)cc1
- Potency: inactive

Structure (SMILES): O=C(Cn1cc(SCc2ccc(F)cc2)c2ccccc21)N1CCOCC1
- Potency: inactive

Structure (SMILES): COc1cc(OC)cc(C(=O)NNC(=O)c2ccccn2)c1
- Potency: inactive

Structure (SMILES): Cc1cccc(C(=O)OCC(=O)N2CCCCCC2)c1O
- Potency: inactive

Structure (SMILES): COc1ccc(C(c2nnnn2CCc2ccccc2)N2CCN(C3CCCC3)CC2)cc1 (stereo not drawn)
- Potency: inactive

Structure (SMILES): Cc1cnc(C(=O)OCC(=O)c2csc(N3CCCCC3)n2)cn1
- Potency: inactive

Structure (SMILES): Cc1ccsc1/C=C(\C#N)C(=O)Nc1c(C)n(C)n(-c2ccccc2)c1=O
- Potency: inactive

Structure (SMILES): CNc1nnc(SCC(=O)c2cc(C)n(C3CC3)c2C)s1
- Potency: inactive

Structure (SMILES): O=C(c1cnn(-c2ccccc2)c1)c1ccccc1O
- Potency: inactive

Structure (SMILES): COC(=O)c1ccc(-c2nc(-c3cccs3)no2)cc1
- Potency: inactive

Structure (SMILES): Cc1ccc(C(C)C)c(OCc2ccc(C(=O)N/N=C/c3ccc(O)cc3O)cc2)c1
- Potency: inactive

Structure (SMILES): O=C(N/N=C/c1sc(=O)[nH]c1-[n+]1ccc2ccccc2c1)c1ccccc1[O-]
- Potency: inactive

Structure (SMILES): CCOc1ccc(-c2cnc3ccccc3n2)cc1
- Potency: inactive
